# Screening data from PubChem.
# Only some compounds are listed: those with a hit (about 19% of all), similar ones and a draw of the others.
# HT1080NT lethal – qHTS for induction of synthetic lethality in tumor cells producing 2HG: qHTS for the HT-1080-NT fibrosarcoma cell line | HT-1080-NT fibrosarcoma viability, CellTiter-Glo ATP luminescence, 48 h | Potency, µM (series often up to 46.1 µM), for inactives: at the top dose activity, negative = less viability, most hits filed as cytotoxic | 360,000 compounds, 1.6% hits;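 also: NT is the 2HG producing partner of a matched IDH1 knockdown line; 0% = DMSO-treated cells and -100% = media-only wells without cells; nearly all actives have a fitted effect of over 55% in size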
#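 HT-1080-NT; 750 cells/well; 5% FBS RPMI; 48 h compound, 37 degrees C; CellTiter-Glo luminescence; curve fitting and curve-class assignment.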
# HT1080 IDH1KD tx – qHTS for induction of synthetic lethality in tumor cells producing 2HG: qHTS for the HT-1080-IDH1KD cell line | 360,000 compounds, 2% hits | Potency, µM (series often up to 46.1 µM), without a hit: top-dose activity, negative = toxicity, usual class: cytotoxic | AID 686971, 2013 | HT-1080 IDH1 knockdown viability, ATP luminescence, 48 h;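 also: 0% = DMSO wells and -100% = cell-free medium wells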
#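 CellTiter-Glo luminescence after 48 h compound exposure at 37 degrees C of IDH1-knockdown HT-1080 cells in 5% FBS RPMI. %Activity scaled between DMSO wells and cell-free media wells, with curves fitted and assigned curve classes.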
# TDP1 cell noCPT – qHTS for Inhibitors of human tyrosyl-DNA phosphodiesterase 1 (TDP1): qHTS in cells in absence of CPT; DT40 Tdp1-/- hTDP1 cells, no CPT, ATP luminescence, 48 h; Potency, µM (series often up to 46.2 µM), without a hit: top-dose activity change, negative = growth inhibition, hits mostly inhibitors; 420,000 compounds, 15% hits; AID 686978, 2013; also: nearly all actives have a fitted effect of over 55% in size
#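 Growth kinetics read by CellTiter-Glo luminescence after ≥48 hr at 37 °C. Cells: DT40 Tdp1-/- stably carrying human TDP1, 400 per well, compound exposure in the absence of CPT (DMSO vehicle).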
# KB-V1 cytotox – qHTS assay for MDR1-selective chemotherapeutics: Primary screen using the drug-selected MDR subline cells KB-V1. AID 1347076, 2019. 400,000 compounds, 3.4% hits. Potency, µM (highest dose often 46.1 µM), actives largely listed as cytotoxic. KB-V1 MDR cells viability, CellTiter-Glo, 72 h; also: nearly all actives have a fitted effect of over 60% in size
#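 KB-V1 cells (P-gp-expressing MDR subline of KB-3-1) in phenol-red-free DMEM with 10% FBS were exposed to library compounds over a concentration series for 72 h at 37 degrees C. Viability read by CellTiter-Glo luminescence; concentration-effect curves fitted after normalization.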
# KB-3-1 tox – qHTS assay for MDR1-selective chemotherapeutics: Primary screen using the parental adenocarcinoma cell KB-3-1; KB-3-1 viability, CellTiter-Glo ATP luminescence, 72 h; Potency, µM (highest dose often 46.1 µM), hits mostly cytotoxic; 400,000 compounds, 1.4% hits; AID 1347075, 2019; also: nearly all actives have a fitted effect of over 60% in size
#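 Using CellTiter-Glo luminescence, growth of non-resistant KB-3-1 adenocarcinoma cells is assessed 72 h after pin-tool compound addition at 37 °C. Normalized responses across the concentration series yield fitted curves.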
# DT40 TDP1 CPT – qHTS for Inhibitors of human tyrosyl-DNA phosphodiesterase 1 (TDP1): qHTS in cells in presence of CPT | chicken DT40 Tdp1-/-;hTDP1 cells + 20 nM CPT, ATP luminescence, 48 h | Potency, µM (top dose mostly 46.2 µM), for the others: at the top dose activity change, negative = growth inhibition, hits mostly inhibitors | 420,000 compounds, 12% hits | AID 686979, 2013; also: nearly all actives have a fitted effect of over 55% in size
#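 Cell growth measured by CellTiter-Glo luminescence after a minimum 48 h, 37 C compound exposure with 20 nM CPT in Tdp1-knockout DT40 cells stably expressing hTDP1, seeded 400/well; qHTS titration format.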
# * hit, by the source's call; i = inactive; ? = inconclusive; / = no result given; [ ] = dose if it differs, or a comment. Calls follow the shape of the dose curve; as a rule, active = well fitted curve in the direction sought with a large enough effect; inconclusive = small, poorly fitted or top-dose-only effect, or another doubt; inactive = no such curve, though single readings can be large; an effect the other way counts as inactive or inconclusive. Unless noted, % is scaled to controls: 0 for no effect and ±100 for the full control effect; potency is read from the fitted curve at half-maximal effect.
SMILES,HT1080NT lethal,HT1080 IDH1KD tx,TDP1 cell noCPT,KB-V1 cytotox,KB-3-1 tox,DT40 TDP1 CPT
CCN(CC)S(=O)(=O)c1ccc(N/N=C/c2ccc(OC)c(OC)c2OC)nc1,2%,8%,18µM*,i,i,?
O=C(c1ccc(F)cc1)N1CCN(c2ncccn2)CC1,23%,10%,-6%,i,i,7%
CNc1ccc(/C=C/C(=O)c2cccc3ccccc23)cc1[N+](=O)[O-],15%,1%,16µM*,15µM*,?,16µM*
CCn1c(=O)c2cc(C(=O)NCCCN3CCN(c4ccc(F)cc4)CC3)sc2c2ccccc21,/,/,6.5µM*,i,i,18µM*
CCOc1ccccc1NC(=O)N1CCCC1C(=O)NCc1cccs1 (centres undefined),12%,4%,-3%,i,i,?
COc1ccc(OC)c(CCNC(=O)c2ccc3c(c2)N(Cc2ccccc2)CCS3)c1,-15%,-11%,16µM*,?,?,23µM*
Cc1ccccc1N=C1C(=O)Nc2ccccc21,8%,-1%,-23%,?,i,-18%
C(=N\Nc1nc(N2CCOCC2)nc(N2CCOCC2)n1)/c1ccncc1,0%,-3%,-18%,i,i,0%
CCOc1ccc(Br)cc1S(=O)(=O)Nc1ccc(C(=O)Nc2ccccc2OC)cc1,-5%,1%,-25%,i,i,-27%
COC(=O)C1N2C(=O)[C@@H](NC(=O)COc3ccccc3)[C@H]2SC1(C)C (some centres undefined),-3%,0%,-7%,i,i,-1%
COc1ccc(S(=O)(=O)N2CCc3ccccc32)cc1C(=O)Nc1ccc(C(N)=O)cc1,?,?,?,i,?,23µM*
CCOc1ccc(NC(=O)COc2cccc3cccnc23)cc1S(=O)(=O)N1CCCC1,-14%,?,15µM*,21µM*,?,?
O=C(C1CCCN(S(=O)(=O)c2cccc3nsnc23)C1)N1CCc2ccccc21 (centres undefined),-23%,-29%,23µM*,i,i,?
COC1OC(c2ccccc2)=C(c2cnc(N)nc2)c2ccc(F)cc21 (centres undefined),5%,4%,-7%,i,i,-10%
CC1Cc2cc(/C(O)=C3/C(=O)C(=O)N(CC4CCCO4)C3c3ccco3)ccc2O1 (centres undefined),10%,16%,-25%,i,i,1%
COc1cc(CNCCO)cc(Br)c1OCc1ccccc1Cl,-2%,-29%,?,?,?,23µM*
FC(F)(F)c1ccccc1-c1ccc2ncnc(NCc3cccnc3)c2c1,/,/,7.3µM*,/,/,2.1µM*
O=C(CNC(=O)OCc1ccccc1)NC1CCCCCCC1,12%,12%,-21%,18µM*,i,-24%
O=C(COc1coc(CN2CCc3ccccc32)cc1=O)N1CCCCC1,1%,-4%,1%,i,i,8%
COc1ccc(NC(=O)N(CCCN(C)C)Cc2cc3cc(OC)ccc3[nH]c2=O)cc1,1%,-6%,-23%,i,i,?
CN(C(=O)COc1ncnc2sccc12)c1ccccc1,0%,6%,2%,i,i,-9%
CCCn1c(NC(=O)c2ccccc2)nc2ccccc21,-23%,-30%,?,15µM*,?,?
